Hits are enriched below; roughly 19% of the tested compounds scored in any of these assays.
TDP1 cell CPT: DT40-hTDP1 cell growth loss with CPT. chicken DT40 Tdp1-/-;hTDP1 cells + 20 nM CPT, ATP luminescence, 48 h. Potency, µM (titrated, usually from 46.2 µM), actives largely listed as inhibitors. 420,000 compounds, 12% hits; note: nearly all actives have a fitted effect of over 55% in size
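Cell growth measured by CellTiter-Glo luminescence after a minimum 48 h, 37 C compound exposure with 20 nM CPT in Tdp1-knockout DT40 cells stably expressing hTDP1, seeded 400/well; qHTS titration format.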
HT1080-NT tox: kills 2HG-producing HT-1080-NT fibrosarcoma cells | Potency, µM (titrated, usually from 46.1 µM), usual class: cytotoxic | AID 686970 | 360,000 compounds, 1.6% hits | HT-1080-NT fibrosarcoma viability, CellTiter-Glo ATP luminescence, 48 h;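 note: NT is the 2HG producing partner of a matched IDH1 knockdown line; nearly all actives have a fitted effect of over 55% in size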
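Viability by CellTiter-Glo luminescence after 48 h compound exposure at 37C of HT-1080-NT cells (750/well, RPMI, 5% FBS). % activity scaled between DMSO wells and medium-only wells, then curve-fitted and categorized by curve class.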
TDP1 cell noCPT: qHTS for Inhibitors of human tyrosyl-DNA phosphodiesterase 1 (TDP1): qHTS in cells in absence of CPT. DT40 Tdp1-/- hTDP1 cells, no CPT, ATP luminescence, 48 h. AID 686978, 2013. 420,000 compounds, 15% hits. Potency, µM (series often up to 46.2 µM), usual class: inhibitors; note: nearly all actives have a fitted effect of over 55% in size
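Seeded 400 DT40-hTDP1 cells/well (vehicle DMSO, no 20 nM CPT); pinned compounds; ≥48 hr at 37 °C; CellTiter-Glo luminescence as viability measure.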
HT1080 IDH1KD tx: toxicity to HT-1080 IDH1 knockdown cells (counter line); HT-1080 IDH1 knockdown viability, ATP luminescence, 48 h; Potency, µM (titrated, usually from 46.1 µM), hits mostly cytotoxic; 360,000 compounds, 2% hits; AID 686971
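Cytotoxicity counter-line: IDH1KD HT-1080, 48 h, CellTiter-Glo. Curves classed by r2, magnitude and activity.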
ELG1 repair inh: ELG1-dependent DNA repair inhibition. HEK293T ELG1-luciferase reporter, luminescence, 16 h; DNA damage induced by 5-fluorouridine. Potency, µM (series often up to 46.1 µM), most hits filed as inhibitors. 330,000 compounds, 2.3% hits. AID 504467; note: nearly all actives have a fitted effect of over 55% in size
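DMSO vehicle served as the neutral condition. Each well held 2,000 cells given 5-fluorouridine plus compound; after 16 hr at 37 °C/5% CO2, ONE-Glo was added and luciferase measured 30 min later.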
IL1B secr inh: inhibitors of inflammasome signaling (IL-1 beta secretion). THP-1 LPS/ATP IL-1B secretion, AlphaLISA, 16 h; stronger effect = lower value. activity change, % at 57.5 µM. 360,000 compounds, 4.7% hits. AID 743279; in the data active = activity change below about -50%; inconclusive = mostly about -30% to -49%
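Secreted IL-1B measured by AlphaLISA bead assay after 16 h compound exposure of THP-1 cells; compounds (final up to 57.5 uM) added 1 h before LPS (250 ng/mL) and ATP (1.25 mM) stimulation; lower signal means less secretion.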
Hits are given with their value; [ ] = remark or other dose. Unless noted, calls come from the whole dose curve; as a rule, active = well fitted curve in the direction sought with a large enough effect; inconclusive = small, poorly fitted or top-dose-only effect, or another doubt; inactive = no such curve, though single readings can be large; an effect the other way counts as inactive or inconclusive.

Screening O=c1cc(-c2ccccc2)[nH]c2ccccc12 returned TDP1 cell CPT 0.517µM, HT1080-NT tox inconclusive, TDP1 cell noCPT 0.92µM, HT1080 IDH1KD tx 2.31µM, ELG1 repair inh inconclusive and IL1B secr inh inactive.
`Cc1cc(C)cc(N(CCC#N)C(=O)CSc2n[nH]c(N)n2)c1` gave TDP1 cell CPT inactive, HT1080-NT tox inactive, TDP1 cell noCPT inactive, HT1080 IDH1KD tx inactive, ELG1 repair inh inconclusive and IL1B secr inh inactive.
Screening CCOc1ccc(-c2[nH]ncc2-c2ccccc2)c(O)c1 returned TDP1 cell CPT inactive, HT1080-NT tox inactive, TDP1 cell noCPT inconclusive, HT1080 IDH1KD tx inactive, ELG1 repair inh inactive and IL1B secr inh inactive.
Screening CCOc1cc(/C=C\c2[nH]c(=O)[nH]c(=O)c2[N+](=O)[O-])ccc1OC(C)CC (stereo not drawn) returned TDP1 cell CPT inactive, HT1080-NT tox 10µM, TDP1 cell noCPT inactive, HT1080 IDH1KD tx inconclusive, ELG1 repair inh inconclusive and IL1B secr inh -92.
CC1=NN(C(=O)c2ccc(C)o2)C(O)(c2ccccc2)C1 (stereo not drawn) was read as TDP1 cell CPT 4.6µM, HT1080-NT tox inactive, TDP1 cell noCPT 4.6µM, HT1080 IDH1KD tx inactive, ELG1 repair inh inactive and IL1B secr inh inactive.
`Cc1ccc(C)c(N2CCN(S(=O)(=O)c3c(C)noc3/C=C/N(C)C)CC2)c1` gave TDP1 cell CPT inconclusive, HT1080-NT tox inactive, TDP1 cell noCPT 18µM, HT1080 IDH1KD tx inactive, ELG1 repair inh inactive and IL1B secr inh inactive.
COc1ccc(OC)c(C(=O)c2c(C)oc3cc(Br)c(O)c(CN(C)C)c23)c1 was read as TDP1 cell CPT inconclusive, HT1080-NT tox inactive, TDP1 cell noCPT 21µM, HT1080 IDH1KD tx inactive and IL1B secr inh inactive.
`CCOc1ccc(/C=N/NC(=S)Nc2c(C)cccc2C)cc1` gave TDP1 cell CPT 20.6µM, HT1080-NT tox inactive, TDP1 cell noCPT 20.6µM, HT1080 IDH1KD tx inactive, ELG1 repair inh 18.4µM and IL1B secr inh inactive.
O=C1c2ccc([N+](=O)[O-])cc2S(=O)(=O)N1Cc1ccccc1 was read as TDP1 cell CPT inactive, HT1080-NT tox inactive, TDP1 cell noCPT inactive, HT1080 IDH1KD tx inactive, ELG1 repair inh inactive and IL1B secr inh -94.
CCCCC1=NN2CCS(=O)(=O)N=C2S1 was read as TDP1 cell CPT inactive, HT1080-NT tox inactive, TDP1 cell noCPT inactive, HT1080 IDH1KD tx inactive, ELG1 repair inh inactive and IL1B secr inh inactive.
CCOC(=O)C1=CCN(S(=O)(=O)c2ccccc2Br)C1c1ccc(C)cc1 (stereo not drawn) was read as TDP1 cell CPT inactive, HT1080-NT tox inconclusive, TDP1 cell noCPT inconclusive, HT1080 IDH1KD tx inconclusive and IL1B secr inh inactive.
For CC1(C(=O)NCc2cccs2)CCN1C(=O)Cc1ccc(Cl)cc1Cl (stereo not drawn) the results were TDP1 cell CPT inconclusive, HT1080-NT tox inactive, TDP1 cell noCPT inconclusive, HT1080 IDH1KD tx inactive and IL1B secr inh inactive.
`COC(=O)c1cccc(NC(=O)CCCOc2ccccc2)c1` gave TDP1 cell CPT inactive, HT1080-NT tox inactive, TDP1 cell noCPT inactive, HT1080 IDH1KD tx inactive, ELG1 repair inh inactive and IL1B secr inh inactive.
CCN(CC(=O)Nc1c(F)cccc1F)C(=O)CCNC(=O)c1ccc([N+](=O)[O-])cc1 was read as TDP1 cell CPT inactive, HT1080-NT tox inactive, TDP1 cell noCPT inactive, HT1080 IDH1KD tx inactive, ELG1 repair inh inactive and IL1B secr inh inactive.
`CCOc1ccc(NC(=O)COC(=O)c2c[nH]c3ccccc23)cc1` gave TDP1 cell CPT inactive, HT1080-NT tox inactive, TDP1 cell noCPT inconclusive, HT1080 IDH1KD tx inactive and IL1B secr inh inactive.
Screening O=C(NCc1ccco1)c1cc(-c2ccccn2)nc2ccccc12 returned TDP1 cell CPT inactive, HT1080-NT tox inactive, TDP1 cell noCPT inactive, HT1080 IDH1KD tx inactive[9.24 µM], ELG1 repair inh inactive and IL1B secr inh inactive.
`CCN(CC)C(=O)c1ccc2c(=O)n(Cc3ccc4c(c3)OCO4)c(=S)[nH]c2c1` gave TDP1 cell CPT 15µM, HT1080-NT tox inactive, TDP1 cell noCPT 21µM, HT1080 IDH1KD tx inactive, ELG1 repair inh inactive and IL1B secr inh inactive.
`COc1cccc(C2CC(c3ccccc3Cl)Nc3ncnn32)c1` (stereo not drawn) gave TDP1 cell CPT 26µM, HT1080-NT tox inactive, TDP1 cell noCPT inconclusive, HT1080 IDH1KD tx inactive and IL1B secr inh inconclusive.
For O=C1NC(=Nc2ccccc2)S/C1=C\c1cccn1-c1ccccc1 the results were TDP1 cell CPT 9.2µM, HT1080-NT tox inconclusive, TDP1 cell noCPT 20.6µM, HT1080 IDH1KD tx inconclusive, ELG1 repair inh inconclusive and IL1B secr inh inactive.
For Cc1cccc(N2CCN(C(=O)c3cc4c(=O)n(C)c5ccccc5c4s3)CC2)c1C the results were TDP1 cell CPT inconclusive and TDP1 cell noCPT 5.8µM.
For Cc1ccc(Cl)cc1N1CCN(C(=O)c2noc(C)c2[N+](=O)[O-])CC1 the results were TDP1 cell CPT inconclusive, HT1080-NT tox inconclusive, TDP1 cell noCPT inconclusive, HT1080 IDH1KD tx inconclusive, ELG1 repair inh inactive and IL1B secr inh inactive.
`COc1ccc(C(=O)N2CCN(c3ncccn3)CC2)cc1[N+](=O)[O-]` gave TDP1 cell CPT inactive, HT1080-NT tox inactive, TDP1 cell noCPT inconclusive, HT1080 IDH1KD tx inactive, ELG1 repair inh inactive and IL1B secr inh inactive.
For COc1ccccc1NC(=O)N(CCN1CCCC1)Cc1cc2cc(C)ccc2[nH]c1=O the results were TDP1 cell CPT inconclusive, HT1080-NT tox inactive[9.24 µM], TDP1 cell noCPT inconclusive, HT1080 IDH1KD tx inconclusive and IL1B secr inh inactive.
Cc1cc(-c2ccc(C)c(S(=O)(=O)NCC3CCN(Cc4ccc(F)cc4)CC3)c2)on1 was read as TDP1 cell CPT 18.4µM, HT1080-NT tox inconclusive, TDP1 cell noCPT inconclusive, HT1080 IDH1KD tx inconclusive, ELG1 repair inh inactive and IL1B secr inh -87.8.
For COc1ccc(-c2cc(-c3ccccc3O)[nH]n2)cc1 the results were TDP1 cell CPT inactive, HT1080-NT tox inconclusive, TDP1 cell noCPT inconclusive, HT1080 IDH1KD tx inconclusive, ELG1 repair inh inconclusive and IL1B secr inh inactive.
For CC1CCCCC1NC(=O)c1cc2c(=O)n3ccccc3nc2n1C (stereo not drawn) the results were TDP1 cell CPT 23µM, HT1080-NT tox inactive, TDP1 cell noCPT 16µM, HT1080 IDH1KD tx inactive, ELG1 repair inh inconclusive and IL1B secr inh inactive.
